Experimental data reported in PubChem BioAssay (Tox21).
A number with no mark means an inactive call. Inconclusive results are not listed. A call without a number means that no potency is given here. Active and inactive are the calls of the source. Unless noted, calls follow the shape of the dose curve; as a rule, active = well fitted curve in the direction sought with a large enough effect in the repeat runs; inconclusive = weak or mixed curves; inactive = no such curve, though single readings can be large; an effect the other way counts as inactive or inconclusive.

Legend:
[1] = qHTS RealTime-Glo MT Cell Viability Assay in HepG2 cells - 32 hour (AID 1224877); also: nearly all actives have a fitted effect of over 55% in size
In short: (§1)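 HepG2 suspension premixed with RealTime-Glo reagents is plated at 600 cells per well and left 5 h at 37 C/5% CO2. Compounds in DMSO then go in, and bioluminescence reflecting viable cell number is recorded over 40 h.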

[2] = A CellTox Green Cytotoxicity Assay to monitor cytotoxicity in HepG2 cells - 24 hour (AID 1224878); also: nearly all actives have a fitted effect of over 45% in size; also: potency is read from the fitted curve at half-maximal effect
In short: (§2)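 Fluorescent DNA-binding dye, 600 HepG2 cells/well, 5 h preincubation then compound in DMSO; same plates read at 0–40 h, 37 C.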

[3] = A CellTox Green Cytotoxicity Assay to monitor cytotoxicity in HepG2 cells - 40 hour (AID 1224879); also: nearly all actives have a fitted effect of over 40% in size; also: potency is read from the fitted curve at half-maximal effect
In short: as §2

[4] = qHTS RealTime-Glo MT Cell Viability Assay in HEK293 cells - 0 hour (AID 1224880); also: top concentration of the series differs between compounds; nearly all actives have a fitted effect of over 45% in size
In short: (§3)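 Measured as luminescence from the same continuously cultured HEK293 wells at successive time points (0, 8, 16, 24, 32, 40 h) after compound addition. Reagent present from seeding; dosing at 5 h; incubation 37 C.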

[5] = A CellTox Green Cytotoxicity Assay to monitor cytotoxicity in HEK293 cells - 32 hour (AID 1224881); also: nearly all actives have a fitted effect of over 40% in size; also: potency is read from the fitted curve at half-maximal effect
In short: (§4)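 Homogeneous no-lysis format: HEK293 cell suspension mixed with CellTox Green reagent, seeded, incubated 5 h at 37 C/5% CO2, then dosed by pintool with compound in DMSO.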

[6] = A CellTox Green Cytotoxicity Assay to monitor cytotoxicity in HepG2 cells - 0 hour (AID 1224882); also: nearly all actives have a fitted effect of over 35% in size
In short: as §2

[7] = A CellTox Green Cytotoxicity Assay to monitor cytotoxicity in HepG2 cells - 32 hour (AID 1224883); also: nearly all actives have a fitted effect of over 50% in size; also: potency is read from the fitted curve at half-maximal effect
In short: as §2

[8] = qHTS RealTime-Glo MT Cell Viability Assay in HepG2 cells - 16 hour (AID 1224885); also: nearly all actives have a fitted effect of over 50% in size
In short: as §1

[9] = qHTS RealTime-Glo MT Cell Viability Assay in HEK293 cells - 24 hour (AID 1224886); also: top concentration of the series differs between compounds; nearly all actives have a fitted effect of over 50% in size
In short: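 Reads taken at 0, 8, 16, 24, 32 and 40 h from the same wells. HEK293 cells (600/well) carried RealTime-Glo reagents from seeding, with compound added after a 5 h settle at 37 C.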

[10] = qHTS RealTime-Glo MT Cell Viability Assay in HEK293 cells - 8 hour (AID 1224887); also: top concentration of the series differs between compounds; nearly all actives have a fitted effect of over 50% in size
In short: as §3

[11] = A CellTox Green Cytotoxicity Assay to monitor cytotoxicity in HEK293 cells - 16 hour (AID 1224888); also: nearly all actives have a fitted effect of over 35% in size; also: potency is read from the fitted curve at half-maximal effect
In short: as §4

[12] = qHTS RealTime-Glo MT Cell Viability Assay in HepG2 cells - 0 hour (AID 1224889); also: nearly all actives have a fitted effect of over 50% in size
In short: as §1

[13] = A CellTox Green Cytotoxicity Assay to monitor cytotoxicity in HepG2 cells - 8 hour (AID 1224890); also: nearly all actives have a fitted effect of over 45% in size; also: potency is read from the fitted curve at half-maximal effect
In short: as §2

[14] = qHTS assay to identify small molecule antagonists of the estrogen receptor alpha (ER-alpha) signaling pathway using the BG1 cell line in the presence of 0.1 nM 17-beta-estradiol - cell viability counter screen (AID 1259241); also: nearly all actives have a fitted effect of over 40% in size
In short: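 Live-cell protease activity (CellTiter-Fluor fluorescence, 30 min) was read in the same wells after VM7Luc4E2 cells had been exposed to compounds with 0.1 nM 17beta-estradiol for 22 hr at 37C.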

[15] = qHTS assay to identify small molecule antagonists of the androgen receptor (AR) signaling pathway using the MDA cell line in the presence of 0.5 nM R1881 - cell viability counter screen (AID 1259242); also: nearly all actives have a fitted effect of over 45% in size
In short: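 Human breast carcinoma MDA-kb2 cells, cultured without CO2, receive compounds alongside 0.5 nM (final) R1881 agonist. After 16 hr at 37C, viability is taken as live-cell protease signal.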

[16] = target: Estrogen receptor (Homo sapiens) (UniProt P03372); assay: qHTS assay to identify small molecule antagonists of the estrogen receptor alpha (ER-alpha) signaling pathway using the BG1 cell line in the presence of 0.1 nM 17-beta-estradiol (AID 1259244); also: nearly all actives have a fitted effect of over 50% in size
Chain of Estrogen receptor (Homo sapiens) (P03372 whole entry, looked up): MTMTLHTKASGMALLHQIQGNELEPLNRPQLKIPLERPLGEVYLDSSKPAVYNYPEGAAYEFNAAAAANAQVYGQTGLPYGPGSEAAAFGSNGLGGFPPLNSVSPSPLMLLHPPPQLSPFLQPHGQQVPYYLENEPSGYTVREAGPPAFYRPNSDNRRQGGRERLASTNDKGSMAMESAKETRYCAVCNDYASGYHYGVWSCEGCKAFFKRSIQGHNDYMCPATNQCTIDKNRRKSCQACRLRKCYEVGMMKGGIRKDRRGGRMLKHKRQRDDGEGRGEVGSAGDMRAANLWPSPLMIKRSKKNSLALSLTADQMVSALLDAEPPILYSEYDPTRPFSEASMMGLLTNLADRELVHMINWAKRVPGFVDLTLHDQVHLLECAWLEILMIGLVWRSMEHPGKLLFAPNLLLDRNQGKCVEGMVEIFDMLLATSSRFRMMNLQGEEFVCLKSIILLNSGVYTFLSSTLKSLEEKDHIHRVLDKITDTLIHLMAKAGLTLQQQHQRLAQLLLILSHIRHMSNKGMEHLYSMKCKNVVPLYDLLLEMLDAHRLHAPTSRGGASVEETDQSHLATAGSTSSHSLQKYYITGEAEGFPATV
In short: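 Seeding of stripped-serum-adapted VM7Luc4E2 cells, 24 h attachment, compound transfer, then 0.1 nM final 17beta-estradiol; after 22 h incubation, ONE-Glo reagent and luminescence reading.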

[17] = qHTS assay to identify small molecule phospholipidosis (PLD) inducers (AID 1259344; active = well fitted curve in the direction sought with a large enough effect; an effect the other way counts as inactive or inconclusive)
In short: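 Read-out is LipidTOX Red fluorescence (ex 595/em 615) imaged in HepG2 cells after 24 h compound exposure at 37 C, with Hoechst nuclear counterstain (ex 352/em 461) allowing per-cell normalisation.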

[18] = qHTS assay to identify small molecule HDAC inhibitors (AID 1259364)
In short: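 After a 2 hr compound incubation (37C, 5% CO2), HCT-116 cells seeded at 1,500/well the day before received HDAC-Glo reagent; signal read as luminescence after 30 min at room temperature.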

[19] = qHTS assay to identify small molecule HDAC inhibitors - cell viability counter screen (AID 1259365)
In short: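 HCT-116 (wild type), 1,500 cells/well, overnight 37C/5% CO2; compound in DMSO 2hr; CellTiter-Glo 30min RT; luminescence read.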

[20] = A CellTox Green Cytotoxicity Assay to monitor cytotoxicity in HEK293 cells - 8 hour (AID 1224884); also: nearly all actives have a fitted effect of over 35% in size; also: potency is read from the fitted curve at half-maximal effect
In short: as §4

Row | Structure (SMILES) | outcome [1] | Potency [2] | Potency [3] | outcome [4] | Potency [5] | Potency [6] | Potency [7] | outcome [8] | Potency [9] | Potency [10] | Potency [11] | Potency [12] | Potency [13] | Potency [14] | Potency [15] | Potency [16] | outcome [17] | Potency [18] | outcome [19] | Potency [20]
1 | O=P(O)(O)OCC(O)CO (stereo not drawn) | inactive | inactive | inactive | inactive | inactive | inactive | inactive | inactive | inactive | inactive | inactive | inactive | inactive | inactive | inactive | inactive | inactive | inactive | inactive | –
2 | CC(C)COC(=O)COc1ccc(Cl)cc1Cl | inactive | inactive | inactive | inactive | inactive | inactive | – | inactive | inactive | inactive | – | inactive | inactive | inactive | inactive | – | – | inactive | inactive | 43.6 µM (active)
3 | CCCCCCCCCCC | inactive | inactive | inactive | inactive | inactive | – | inactive | inactive | inactive | inactive | inactive | inactive | inactive | inactive | inactive | inactive | – | inactive | inactive | inactive
4 | Nc1ccc(C(=O)OCC(O)CO)cc1 (stereo not drawn) | inactive | inactive | inactive | inactive | inactive | – | inactive | inactive | inactive | inactive | inactive | inactive | inactive | inactive | inactive | inactive | – | inactive | inactive | inactive
5 | CCCCCCCCCOCC1CO1 (stereo not drawn) | inactive | inactive | inactive | inactive | inactive | inactive | inactive | inactive | – | inactive | inactive | inactive | inactive | inactive | inactive | – | – | inactive | inactive | –
6 | O=C(/C=C/c1ccccc1)NCCO | inactive | 6.74 µM (active) | 6.01 µM (active) | inactive | 6.74 µM (active) | – | 8.49 µM (active) | inactive | inactive | inactive | 8.49 µM (active) | inactive | 10.7 µM (active) | inactive | inactive | inactive | inactive | – | inactive | 9.52 µM (active)
7 | CC(C)=CC(C)(C)C | inactive | inactive | inactive | inactive | inactive | inactive | – | inactive | – | inactive | inactive | inactive | inactive | inactive | inactive | – | – | inactive | inactive | inactive
8 | OC[C@@H](O)[C@H](O)[C@@H](O)[C@@H](O)CO | inactive | inactive | inactive | inactive | inactive | inactive | – | inactive | inactive | inactive | inactive | inactive | inactive | inactive | inactive | inactive | – | inactive | inactive | –
